From PubChem BioAssay (NCI)
This is part of a sample that, as a whole, favours compounds with a hit. Of some 83,000 tested, about 20% had one in any assay.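 96-well plates, one dose, 48 hours. Percent growth reported; active if below 10.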 Values without a mark were called inactive. The source made the active and inactive calls.

System: NCI-H522 lung
Assay: NCI-60 one-dose screen, 48 h (100 = growth as untreated, 0 = no growth, -100 = all killed)
Details: 10 µM

SMILES	growth
COc1ccc2c(c1)C(=Nc1cc(OC)c(OC)c(OC)c1)C(=O)N2	89.9%
Cc1cn(C(C=O)OC(C=O)CO)c(=O)[nH]c1=O (stereo unspecified)	98%
CCOC(=O)CCC(=O)O[C@H]1[C@H](O[C@@H]2[C@@H](C)[C@H](O[C@H]3C[C@@](C)(OC)[C@@H](O)[C@H](C)O3)[C@@H](C)C(=O)O[C@H](CC)[C@@](C)(O)[C@H](O)[C@@H](C)C(=O)[C@H](C)C[C@@]2(C)O)O[C@H](C)C[C@@H]1N(C)C	92.6%
O=C1/C(=C/c2ccccc2O)C(=S)SN1Cc1ccco1	83.2%
COc1ccc(C(=O)COc2ccc(/C=C3\Oc4ccc5ccccc5c4C3=O)cc2)cc1	64%
N#Cc1ncc(-c2ccc(C(F)(F)F)cc2)c(NC2CCCCCC2)n1	-4.74% (active)

System: A549/ATCC NSCLC
Assay: as above
Details: 10 µM unless noted

SMILES	growth
C=C1CCC2C(C)(COC(=O)CC)C(OC(=O)CC)CCC2(C)C1C/C=C1/C(=O)OCC1OC(=O)CC (stereo unspecified)	46.1%
COCCOCCOCCOCCOc1ccc2c(c1)C(=O)c1nc3ncccc3c(=O)n1-2	-77.4% (active)
COc1ccc(C(=O)/C=C/c2ccc(C)cc2)cc1OC	36.3%
Cc1cc(=O)[nH]c(/C(=N/Nc2ccccc2)C(=O)c2ccc(Cl)cc2)n1	92.5%
Cc1ccc2nc3c(n2c1)C(=O)C(=O)c1ccccc1-3	-77.3% (active)
CSc1nc(-c2ccc(O)cc2O)c2c(=O)[nH]c(Nc3ccc(S(=O)(=O)Nc4nc(C)cc(C)n4)cc3)nc2n1	112%
Cc1ccc(/C=C(/C#N)n2nnc3ncccc32)cc1	2.14% (active)
CN1CCN(c2nc3scc(-c4ccccc4)c3c(=O)[nH]2)CC1	99%
Nc1ccccc1C#Cc1ccccc1C#Cc1ccc(OCCCCCCOc2ccc(C#Cc3ccccc3C#Cc3ccccc3N)cc2)cc1	106%
COP(=O)(OC)C(c1ccccc1)(c1ccccc1)c1ccccc1	74.5%
CCOc1cc(/C=C/C(=O)CC(=O)/C=C/c2ccc(OC(=O)CNc3nc4ccc(OC)cc4s3)c(OCC)c2)ccc1OC(=O)CNc1nc2ccc(OC)cc2s1	48.2%
Oc1c(Cl)cc(Oc2cc(Cl)c(O)c(CN3CCOCC3)c2)cc1CN1CCOCC1	78.7%
Nc1nc(Nc2ccccc2SSc2ccccc2Nc2nc(N)nc(-c3ccc(I)cc3)n2)nc(-c2ccc(I)cc2)n1	-19.9% (active)
CNc1nc(NC2CCCC2)nc(Sc2ccc(OC)cc2)n1	20.3% [100 µM]
O=C(NC1CCCCC1)c1ccc(Nc2ncnc3c2cnn3-c2ccccc2)cc1	16.6%
CCCc1n(Cc2ccc3ccccc3c2)cc[n+]1Cc1ccc2ccccc2c1	31.6%
COc1cccc(/C=N\NC(=O)c2ccncc2)c1O	73.2%
N/C(=N\c1nc2ccccc2s1)NC(=O)Nc1ccccc1Cl	21.6%
O=C1/C(=C/c2cccc(Cl)c2)CCc2ccccc21	90.2%
COc1ccc(N2CCN(CC(=O)N3CCN(c4nnc(-c5ccccc5)c(-c5ccccc5)n4)CC3)CC2)cc1	14.8%
O=C(Nc1ccccc1OC(=O)c1ccccc1)c1ccccc1	81.3%

System: 786-0 renal
Assay: as above
Details: 10 µM unless noted

SMILES	growth
COc1ccc2c(c1)C(=Nc1cc(OC)c(OC)c(OC)c1)C(=O)N2	104%
CC(=O)N1N=C(c2ccc(Cl)cc2)CC1c1c(C)nn(-c2ccccc2)c1N(C)Cc1ccccc1 (stereo unspecified)	84.7%
C=C1CCC2C(C)(COC(=O)CC)C(OC(=O)CC)CCC2(C)C1C/C=C1/C(=O)OCC1OC(=O)CC (stereo unspecified)	-97.4% (active)
COCCOCCOCCOCCOc1ccc2c(c1)C(=O)c1nc3ncccc3c(=O)n1-2	-51.5% (active)
CCCCN1c2nc3ccccc3cc2Sc2cc3ccccc3nc21	98.5%
Nc1ccn(C2O[C@H](CO)[C@@H](O)[C@@H]2O)c(=O)n1 (stereo partly specified)	10.2%
COc1ccc(C(=O)/C=C/c2ccc(C)cc2)cc1OC	85.3%
Cc1cc(=O)[nH]c(/C(=N/Nc2ccccc2)C(=O)c2ccc(Cl)cc2)n1	82.2%
Cc1ccc2nc3c(n2c1)C(=O)C(=O)c1ccccc1-3	-81% (active)
O=c1[nH]c(N2CCC(Cc3ccccc3)CC2)nc2sc3c(c12)CCCC3	105%
CSc1nc(-c2ccc(O)cc2O)c2c(=O)[nH]c(Nc3ccc(S(=O)(=O)Nc4nc(C)cc(C)n4)cc3)nc2n1	100%
Oc1ccccc1/C=N/N1CCCCCC1	110%
Cc1ccc(/C=C(/C#N)n2nnc3ncccc32)cc1	5.6% (active)
CN1CCN(c2nc3scc(-c4ccccc4)c3c(=O)[nH]2)CC1	98.3%
Nc1ccccc1C#Cc1ccccc1C#Cc1ccc(OCCCCCCOc2ccc(C#Cc3ccccc3C#Cc3ccccc3N)cc2)cc1	89.8%
CCOC(=O)Nc1cc(-c2ccc(C)c(NS(C)(=O)=O)c2)nn2c(C)nnc12	35.5%
O=C1OC2(c3ccccc31)c1ccccc1-c1ccccc12	86.2%
COP(=O)(OC)C(c1ccccc1)(c1ccccc1)c1ccccc1	93.3%
CCOc1cc(/C=C/C(=O)CC(=O)/C=C/c2ccc(OC(=O)CNc3nc4ccc(OC)cc4s3)c(OCC)c2)ccc1OC(=O)CNc1nc2ccc(OC)cc2s1	32.2%
Cc1cn(C(C=O)OC(C=O)CO)c(=O)[nH]c1=O (stereo unspecified)	107%

SMILES	growth
Oc1c(Cl)cc(Oc2cc(Cl)c(O)c(CN3CCOCC3)c2)cc1CN1CCOCC1	105%
Nc1nc(Nc2ccccc2SSc2ccccc2Nc2nc(N)nc(-c3ccc(I)cc3)n2)nc(-c2ccc(I)cc2)n1	86.9%
CNc1nc(NC2CCCC2)nc(Sc2ccc(OC)cc2)n1	13% [100 µM]
Cn1cc(NC(=O)Nc2cc(C(=O)O)n(C)c2)cc1C(=O)O	109%
CCOC(=O)CCC(=O)O[C@H]1[C@H](O[C@@H]2[C@@H](C)[C@H](O[C@H]3C[C@@](C)(OC)[C@@H](O)[C@H](C)O3)[C@@H](C)C(=O)O[C@H](CC)[C@@](C)(O)[C@H](O)[C@@H](C)C(=O)[C@H](C)C[C@@]2(C)O)O[C@H](C)C[C@@H]1N(C)C	98.2%
O=C(NC1CCCCC1)c1ccc(Nc2ncnc3c2cnn3-c2ccccc2)cc1	72.1%
Cc1sc2nc(NCCc3cccs3)[nH]c(=O)c2c1C	81.6%
CCCc1n(Cc2ccc3ccccc3c2)cc[n+]1Cc1ccc2ccccc2c1	9.55% (active)
O=C1/C(=C/c2ccccc2O)C(=S)SN1Cc1ccco1	103%
COc1cccc(/C=N\NC(=O)c2ccncc2)c1O	35.5%
COc1ccc(C(=O)COc2ccc(/C=C3\Oc4ccc5ccccc5c4C3=O)cc2)cc1	106%
CN1CCN(CCCOc2ccc3ncnc(Nc4ccc(OCc5cccc(F)c5)c(Cl)c4)c3c2)CC1	-86.6% (active)
N/C(=N\c1nc2ccccc2s1)NC(=O)Nc1ccccc1Cl	36.6%
O=C1/C(=C/c2cccc(Cl)c2)CCc2ccccc21	94.8%
NC(=O)NS(=O)(=O)c1ccc(N2N=C(C(F)(F)F)CC2c2cc(C(F)(F)F)cc(C(F)(F)F)c2)cc1 (stereo unspecified)	95.2%
COc1ccc(N2CCN(CC(=O)N3CCN(c4nnc(-c5ccccc5)c(-c5ccccc5)n4)CC3)CC2)cc1	27%
O=C(Nc1ccccc1OC(=O)c1ccccc1)c1ccccc1	96%
Oc1c(N=Nc2nn[nH]n2)ccc2ccccc12	102%
N#Cc1ncc(-c2ccc(C(F)(F)F)cc2)c(NC2CCCCCC2)n1	37.9%
